Screens from PubChem.
Most compounds without a hit are left out; they make up all but 2.3% or so of the library.
CCT modulator – modulators of cytosolic chaperonin (CCT/TRiC) activity | purified chaperonin ATPase assay, HTRF ADP detection, 30 min | activity change, % (test concentration not listed), hits read low | hit rate 0.3% among 360,000 | AID 651819; in the data active = activity change below about -30%
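TRiC at 40 or 20 nM final (batch-dependent) in 30 mM Tris pH 7.4, 100 mM KCl, 5 mM MgCl2, 1 mM DTT, with compound at single 76 uM and 10 uM ATP, 30 min at 37 deg C. ADP detected by HTRF Transcreener, 665/615 ratio.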
aSyn yeast inh – alpha-synuclein toxicity inhibition in yeast; hit rate 0.14% among 370,000; Potency, µM (titrated, usually from 46.1 µM), hits mostly activators; Yeast expressing alpha-synuclein, growth rescue, BacTiter-Glo, 24 h; also: nearly all actives have a fitted effect of over 65% in size
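Rescue of yeast growth: cells expressing toxic alpha-synuclein, induced in galactose at OD600 0.02, incubated with compound 24 h at 30 C. ATP luminescence quantified growth; inhibitors of toxicity appear as activators.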
MmCpn inh – inhibitors of Methanococcus maripaludis chaperonin TRiC (MmCpn); purified Mm-Cpn ATPase, ADP Transcreener TR-FRET; hit rate 0.031% among 330,000; AID 504842; Potency, µM (highest dose often 76.9 µM), usual class: inhibitors; also: nearly all actives have a fitted effect of over 80% in size
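TR-FRET (320 nm excitation; 590 and 665 nm emission) reports ADP made from 10 uM ATP by 25 nM enzyme; compounds were preincubated 10 min, reaction run 30 min, both at 37°C.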
Abeta yeast res – A-beta toxicity reversal in yeast | yeast expressing A-beta42, growth rescue, OD600, 48 h; response scale: 0% DMSO, 100% iron-clioquinol control | Potency, µM (series often up to 46.1 µM), usual class: activators | hit rate 0.063% among 410,000 | AID 1347071; also: nearly all actives have a fitted effect of over 55% in size
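Growth rescue measured by 600 nm absorbance after 48 h yeast culture at 30 C with compound. Values normalized between DMSO and an equimolar ferric chloride plus clioquinol control.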
TDP-43 yeast inh – inhibitors of TDP-43 toxicity in yeast. TDP-43 expressing yeast growth rescue, BacTiter-Glo, 24 h. Potency, µM (top dose mostly 46.1 µM), hits mostly activators. hit rate 1.8% among 410,000. AID 652104; also: nearly all actives have a fitted effect of over 50% in size
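Yeast expressing TDP-43 (pregrown in raffinose, seeded at OD600=0.02 in galactose medium) exposed to compounds 24 hr at 30 deg C. Growth read by BacTiter-Glo luminescence; rescue of toxicity appears as increased signal.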
FUS yeast rescue – rescues growth of FUS-expressing yeast. hit rate 0.24% among 390,000. Potency, µM (titrated, usually from 76.6 µM), actives largely listed as activators. S. cerevisiae FUS-expressing, growth rescue, OD600, 24 h; also: nearly all actives have a fitted effect of over 55% in size
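Absorbance at 600 nm, taken 24hr after compound addition, measured rescue of FUS-yeast growth at 30C. Induction used 2% galactose with seeding at OD 0.005. Controls: CP55940 from 92uM final, DMSO only.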
Numbers stand for hits; 0 = inactive; ? = inconclusive; - = no result shown. Unless noted, calls follow the shape of the dose curve; as a rule, active = well fitted curve in the direction sought with a large enough effect; inconclusive = small, poorly fitted or top-dose-only effect, or another doubt; inactive = no such curve, though single readings can be large; an effect the other way counts as inactive or inconclusive.

SMILES	CCT modulator	aSyn yeast inh	MmCpn inh	Abeta yeast res	TDP-43 yeast inh	FUS yeast rescue
COc1ccc(C2=NN(C(=O)CSc3nc4ncc(Cl)cc4[nH]3)C(c3ccco3)C2)cc1 (configuration not stated)	0	0	?	0	35µM	?
Oc1ccc(N=Cc2ccc(OCc3ccccc3)cc2)cc1	0	0	0	0	25µM	0
Clc1cccc(Cc2c(-c3cccc(Cl)c3)nc3c4ccccc4ccn23)c1	0	0	-	0	0	0
Cc1cc(C(=O)NN)c(C)o1	0	0	0	0	0	0
O=C(C[N+]1(CCO)CCOCC1)c1ccc(F)c2ccccc12	-	0	-	-	-	-
COC(=O)c1ccsc1NC(=O)CCc1ccccc1	0	0	0	0	?	0
CC(NC(=O)C1CC=CCC1C(=O)O)C1CC2CCC1C2 (configuration not stated)	0	0	0	0	0	0
COc1ccccc1CN(C)CC(=O)Nc1cccc(S(=O)(=O)N2CCCCC2)c1	0	0	0	0	3.16µM	0
CCOc1ccc(-n2nc(CO)c(C(=O)NCCCc3ccccc3)n2)cc1	-	-	-	0	0	0
CC(=O)c1cccc(NC(=S)NC(=O)c2cncc(Br)c2)c1	0	0	0	0	0	?
Cc1cccn2c(=O)c(C=O)c(Cl)nc12	0	0	0	0	10µM	0
CCCCCNC(=O)C(C1CC1)n1c(=O)c(-c2ccccc2)nc2ccccc21 (configuration not stated)	-	0	-	0	0	0
O/N=C/c1cc(Br)cc(Br)c1OCc1ccccc1	0	0	0	0	0	0
Cc1ccc(S(=O)(=O)c2nnn3c2nc(N2CCC(C(N)=O)CC2)c2cc(Cl)ccc23)cc1C	-	-	-	0	0	25µM
CCOc1ccc(NC(=O)CSc2nc3nc(C)c(Cc4ccccc4)c(C)n3n2)cc1	-	-	-	0	25.1µM	0
COc1cc(OC)cc(-c2c(-c3cccs3)c3cc(-c4ccc(CN5CCOCC5)cc4)ccc3n2C)c1	0	0	?	0	22.4µM	?
CC(=O)NC(c1ccc(Cl)cc1Cl)c1ccc2cccnc2c1O (configuration not stated)	0	?	0	?	32µM	0
Cc1nc(Br)c(Br)n1Cc1ccccc1	0	0	-	0	11.2µM	0
COc1ccc(/C=C2\C=Cc3ccccc32)cc1	-	0	-	-	-	-
CC(C)c1ccc(C2=CC(c3cccc(Cl)c3)n3c(nc4ccccc43)N2)cc1 (configuration not stated)	-	-	-	0	18µM	0
O=C1C=C(NC2=CC3OC(c4ccccc4)OCC3OC2=O)CCC1 (configuration not stated)	0	18µM	0	0	13µM	-
N#CCCCc1cn(-c2cccc(-c3noc4c3C(=O)N(CC(=O)N3CCOCC3)CC4)c2)nn1	-	-	-	-	-	0
O=C(Nc1ccc(F)cc1F)c1cc(-c2ccc(Cl)cc2)nc2ccccc12	-	-	-	-	-	0
COc1ccc(-c2nc(NC(=O)Cn3ccc(C(F)(F)F)n3)sc2C)cc1	0	0	0	0	35.5µM	0
O/N=C(/CI)c1ccc2ccccc2c1	-	0	-	-	-	-
SMILES	CCT modulator	aSyn yeast inh	MmCpn inh	Abeta yeast res	TDP-43 yeast inh	FUS yeast rescue
CC1=CC(c2ccccc2)NC(=S)N1 (configuration not stated)	0	0	0	0	0	-
CCOC(=O)c1cc(-c2ccccc2)sc1NC(=O)C(C)(C)C	-30.9	0	0	0	0	0
O=C(O)CCc1ccc(-c2ccc(Cl)cc2)o1	0	0	0	0	?	0
Cc1nc2scc(C)n2c(=O)c1S(=O)(=O)Nc1ccc(N2CCN(S(C)(=O)=O)CC2)cc1	0	?	0	?	15.8µM	0
N#CC1=C2SCN(Cc3ccco3)CN2C(=O)CC1c1ccc(Cl)cc1 (configuration not stated)	0	0	0	0	0	20µM
Fc1ccc(Cn2ccc3ccc(-c4ccc5ccn(Cc6ccc(F)cc6F)c5c4)cc32)c(F)c1	-	-	-	-	-	0
CN(CCOC(=O)c1cc2ccccc2o1)C1CN(Cc2cn(Cc3ccc([N+](=O)[O-])cc3)nn2)S(=O)(=O)C1 (configuration not stated)	-	-	-	-	-	0
CC1CCN2c3ccccc3CC3(C(=O)OC(C)(C)OC3=O)C2C1 (configuration not stated)	-	0	-	-	-	-
Cc1ccc(C(=O)Nc2cccnc2Oc2ccc(Cl)cc2)cc1	0	0	?	0	0	0
CCC(C)NC(=O)c1c(N)n(/N=C/c2cccnc2)c2nc3ccccc3nc12 (configuration not stated)	0	0	0	0	14µM	0
CC1(C)CCC[C@@]2(C)CC=C(C(=O)O)[C@@H]3C[C@]312	0	?	0	0	11.2µM	0
C[C@H]1[C@@H](OC(=O)N2CCCC2)CC[C@@]23CCCN2C(=O)CCC[C@@H]13	-	-	-	-	-	0
Cc1ccc(CCNC(=O)C2CCCN(S(=O)(=O)c3c(C)noc3/C=C/N(C)C)C2)cc1 (configuration not stated)	0	0	0	0	0	20µM
Fc1ccccc1NC(=S)NCc1ccc(Cl)cc1	0	0	0	?	11.2µM	0
CCN(CC)/[N+]([O-])=N/OCOC(=O)c1ccccc1OC(C)=O	-	0	-	-	-	-
Cc1sc2nc(-c3ccccn3)[nH]c(=O)c2c1-c1ccccc1	0	?	0	0	18µM	0
c1ccc(-c2nn3c(C4CCCCC4)nnc3s2)cc1	0	0	0	0	20µM	0
O=C(CNC(=O)c1ccccc1Cl)N/N=C/c1ccc2c(c1)OCO2	0	0	0	0	0	0
CCOc1ccc(OCCC(=O)OCC(=O)N2CCN(S(=O)(=O)c3ccc(Cl)cc3)CC2)cc1	0	0	0	0	13µM	0
Cc1ccc2c(c1)cc1c(=O)n(CC(=O)NCc3ccco3)nc(C)n12	-	-	-	0	0	0
Oc1cccc(-c2nc(-c3cccs3)c(-c3cccs3)[nH]2)c1	-	-	-	0	0	0
O=C1OC(c2ccccc2)c2ccccc21 (configuration not stated)	0	0	0	0	0	0
Fc1cccc(Cc2c(-c3cccc(Cl)c3)nc3c4ccccc4ccn23)c1	0	0	-	0	0	0
CN(CC1COc2ccccc2O1)C(=O)CCNS(=O)(=O)c1ccc(F)c(Cl)c1 (configuration not stated)	0	0	-	?	22µM	0
Nc1ccc2c(c1)C(=NO)c1cc([N+](=O)[O-])ccc1-2	0	6.3µM	-	0	11µM	-
O=C1CCCN1CCCNS(=O)(=O)c1ccccc1	0	?	0	0	1.12µM	0
CCCCCCCCN1C(=O)[C@H](CC(=O)N2CCN(C(=O)C3CC3)CC2)C[C@@]2(C(=O)OC)CCCCC=C12	0	0	-	0	?	?
O=[N+]([O-])c1ccc(O)c(/C=N/Nc2ccccn2)c1	0	0.89µM	0	0	0	0
O=C(Nc1ccc(Cl)cc1)C1Cc2c(-c3ccc(Cl)cc3)ccnc2O1 (configuration not stated)	0	0	-	0	0	0
O=C(COc1ccc(Cl)cc1)Nc1nnc(-c2ccc3c(c2)CCCC3)o1	0	0	0	0	?	0
